# PubChem BioAssay (NCATS)
# Results filed as inconclusive are left out. Entries that show only a call come without a potency. Calls of active or inactive are those of the source. Calls come from the whole dose curve.
# Tests used:
# [1] = Cytotoxicity counterscreen for inhibitors of SARS-CoV-2 cell entry (AID 1645845); note: nearly all actives have a fitted effect of over 50% in size
# How it was run: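 ATP-content luminescence (ATPLite 1step, 15 min RT) read after 48 h compound exposure of Expi293F cells stably expressing human ACE2; normalized to cells-only wells and media-only wells.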
# [2] = Primary qHTS to identify inhibitors of SARS-CoV-2 cell entry (AID 1645846); details: activity change, negative = inhibition: at 57.1 µM (top of the series) unless noted; note: nearly all actives have a fitted effect of over 45% in size
# How it was run: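 Inhibition of spike-mediated entry was scored in human ACE2-transfected Expi293F cells. Particles were MLV-pseudotyped with Wuhan-Hu-1 S carrying a 19-aa C-terminal deletion; signal was luciferase after two days, scaled between spike PP and fusion-protein-free PP.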
structure (smiles),measurement,setting,value
O=C1O[C@H](CO)[C@@H](O)[C@H](O)[C@H]1O,Potency,[1],inactive
same,"activity change, negative = inhibition",[2],-15.4%
NS(=O)(=O)c1cc(C(=O)NN2C[C@H]3[C@H]4CCC(C4)[C@H]3C2)ccc1Cl,Potency,[1],inactive
same,"activity change, negative = inhibition",[2],-24.3%
CCC[C@@H]1C[C@@H](C(=O)N[C@@H]([C@H]2O[C@H](SC)[C@H](O)[C@@H](O)[C@H]2O)[C@H](C)Cl)N(C)C1,Potency,[1],inactive
same,"activity change, negative = inhibition",[2],-7.46%
N#C[C@H]1C[C@H]2C[C@@H]2N1C(=O)[C@@H](N)C12CC3CC(CC(O)(C3)C1)C2,Potency,[1],inactive
same,"activity change, negative = inhibition",[2],-17.5%
Nc1nc(/C(=C/CC(=O)O)C(=O)N[C@@H]2C(=O)N3C(C(=O)O)=CCS[C@H]23)cs1,Potency,[1],inactive
same,"activity change, negative = inhibition",[2],-21.3%
Cc1ccnc(NS(=O)(=O)c2ccc(N)cc2)n1,Potency,[1],inactive
same,Potency,[2],inactive
CC(C(=O)O)c1ccc2c(c1)CC(=O)c1ccccc1S2 (configuration not stated),Potency,[1],inactive
same,Potency,[2],inactive
CC(C)(Sc1cc(C(C)(C)C)c(O)c(C(C)(C)C)c1)Sc1cc(C(C)(C)C)c(O)c(C(C)(C)C)c1,Potency,[1],inactive
same,Potency,[2],inactive
O=C(CCBr)N1CCN(C(=O)CCBr)CC1,Potency,[1],inactive
same,Potency,[2],inactive
NS(=O)(=O)c1cc(Cl)c(Cl)c(S(N)(=O)=O)c1,Potency,[1],inactive
same,"activity change, negative = inhibition",[2],-0.105%
NC(N)=NC(=O)Cc1c(Cl)cccc1Cl,Potency,[1],inactive
same,Potency,[2],inactive
COc1ccc(C(=O)c2ccccc2O)c(O)c1,Potency,[1],inactive
same,Potency,[2],inactive
C[C@H](CS)C(=O)N1CCC[C@H]1C(=O)O,Potency,[1],inactive
same,Potency,[2],inactive
CCS(=O)(=O)CCn1c([N+](=O)[O-])cnc1C,Potency,[1],inactive
same,Potency,[2],inactive
CC(C)[C@H](N)C(=O)OCCOCn1cnc2c(=O)[nH]c(N)nc21,Potency,[1],inactive
same,"activity change, negative = inhibition",[2],-28.1%
Clc1cccc(C(c2ccc3nc[nH]c3c2)n2ccnc2)c1 (configuration not stated),Potency,[1],inactive
same,Potency,[2],inactive
C[N+](C)(C)CCCCCC[N+](C)(C)C,Potency,[1],inactive
same,"activity change, negative = inhibition",[2],-3.21%
CC(=O)CC/C=C(\C)CC/C=C(\C)CC/C=C(\C)CCC=C(C)C,Potency,[1],inactive
same,"activity change, negative = inhibition",[2],-24.7%
COC(=O)/C=C\C(=O)OC,Potency,[1],inactive
same,"activity change, negative = inhibition",[2],-18.2%
CC(=O)[C@H]1CC[C@H]2[C@@H]3C[C@H](C)C4=CC(=O)CC[C@]4(C)[C@H]3[C@@H](O)C[C@]12C,Potency,[1],inactive
same,Potency,[2],inactive
CCn1cc(C(=O)O)c(=O)c2cnc(N3CCCC3)nc21,"activity change, negative = cytotoxicity",[1],1.65% [at 11.3 µM] (inactive)
same,"activity change, negative = inhibition",[2],0.588% [at 11.3 µM]
O=C(O)/C=C\C(=O)O,Potency,[1],inactive
same,Potency,[2],inactive
COc1cc(C(=O)NS(=O)(=O)c2ccccc2C)ccc1Cc1cn(C)c2ccc(NC(=O)OC3CCCC3)cc12,Potency,[1],inactive
same,Potency,[2],inactive
CC(=O)[C@H]1CC[C@H]2[C@@H]3C=CC4=CC(=O)CC[C@@]4(C)[C@@H]3CC[C@]12C,Potency,[1],inactive
same,"activity change, negative = inhibition",[2],-10.8%
Cc1nnc(SCC2=C(C(=O)O)N3C(=O)[C@@H](NC(=O)Cn4cnnn4)[C@H]3SC2)s1,Potency,[1],inactive
same,Potency,[2],inactive
COCC(=O)Nc1c(I)c(C(=O)NCC(O)CO)c(I)c(C(=O)N(C)CC(O)CO)c1I (configuration not stated),Potency,[1],inactive
same,Potency,[2],inactive
Cc1ccc(Cl)c(Nc2ccccc2C(=O)O)c1Cl,Potency,[1],inactive
same,"activity change, negative = inhibition",[2],-1.76%
O=C(O)c1ccccc1Nc1cccc(C(F)(F)F)c1,Potency,[1],inactive
same,Potency,[2],inactive
NNC(=O)c1ccncc1,Potency,[1],inactive
same,Potency,[2],inactive
NC[C@H]1O[C@H](O[C@H]2[C@H](O)[C@@H](O[C@H]3O[C@H](CO)[C@@H](O)[C@H](N)[C@H]3O)[C@H](N)C[C@@H]2N)[C@H](O)[C@@H](O)[C@@H]1O,outcome,[1],inactive [at 5.25 µM]
same,"activity change, negative = inhibition",[2],-26.4% [at 5.25 µM]
CCCC(=O)OCOC(=O)C1=C(C)NC(C)=C(C(=O)OC)C1c1cccc(Cl)c1Cl (configuration not stated),Potency,[1],inactive
same,Potency,[2],inactive
COC(=O)c1ccc(O)cc1,Potency,[1],inactive
same,Potency,[2],inactive
CN(C)CCOC(=O)C(c1ccccc1)C1(O)CCCC1 (configuration not stated),Potency,[1],inactive
same,"activity change, negative = inhibition",[2],1%
C[N+](C)(C)CCOC(N)=O,Potency,[1],inactive
same,Potency,[2],inactive
CC(C)(C(=O)c1cccnc1)c1cccnc1,Potency,[1],inactive
same,Potency,[2],inactive
Cc1cc(O)c2c(O)c3c(O)cccc3cc2c1,Potency,[1],inactive
same,"activity change, negative = inhibition",[2],-3.92%
CCN(CC)CCNC(=O)c1cc(S(C)(=O)=O)ccc1OC,Potency,[1],inactive
same,Potency,[2],inactive
CC(=O)N(CC(O)CO)c1c(I)c(C(=O)NCC(O)CO)c(I)c(C(=O)NCC(O)CO)c1I (configuration not stated),Potency,[1],inactive
same,Potency,[2],inactive
CCCCCCCCCCCCOCCO,Potency,[1],inactive
same,"activity change, negative = inhibition",[2],-19.3%
CC(=O)OCC1=C(C(=O)O)N2C(=O)[C@@H](NC(=O)Cc3cccs3)[C@H]2SC1,Potency,[1],inactive
same,"activity change, negative = inhibition",[2],1.38%
COc1ccc(C(=O)c2ccccc2)c(O)c1,Potency,[1],inactive
same,Potency,[2],inactive
